Experimental data from PMC12136788.
Changes are numbered by the printed parent chain. Over roughly 24,000 sequences, “enrichment r” has its median near 0.99; the highest 2% begin near 3.7. The list comes from a sample in which the highest values are over-represented; it also holds similar and randomly drawn sequences.

T1: UNK ZnF1-3 (human, UniProt Q9C0B0 31-174)
T1 sequence: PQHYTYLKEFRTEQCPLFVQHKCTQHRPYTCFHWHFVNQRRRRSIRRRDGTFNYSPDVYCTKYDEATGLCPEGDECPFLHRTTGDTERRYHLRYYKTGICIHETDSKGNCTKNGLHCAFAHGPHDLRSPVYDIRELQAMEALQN

B1: chr5:171327072:171327073:-_ENSG00000072803_ENST00000265094|hu_hu|FALSE|FALSE (ssRNA)
RNA: GGGAGUUCUACAGUCCGACGAUCUACCAGCUCUGCUGCACACAGAGACCUGGCAUCCAGGUACGAAAGAAUGUUUUCUGCUAUGUGAUCUAAGCCUUGCUCUGGUAAAGCGGUAAUAAAGUCCCGCUGCAACAUGGGCUUCAGCAACAGAGGAUUGAGCAUCA
B2: 97033003_97034721_1993_CDS_ENSG00000121152_ENST00000240423|human|control|control (ssRNA)
RNA: GGGAGUUCUACAGUCCGACGAUCCCUGUGGUUUGCCUCUGCAUCUGCCUCCUUUCCGGAGAGCGCUGUCAGCAGACUCCACAUGCUCUGCUUCAGUUUCUUCAUGUCCAUCUUUUUGGCAGUCUUGGCAUAGUGAAUUUCAAUCAACAGAGGAUUGAGCAUCA
B3: chr2:151796264:151796265:-_ENSMUSG00000027459_ENSMUST00000062047|mus_mus|motif|central (ssRNA)
RNA: GGGAGUUCUACAGUCCGACGAUCUGUUCGGCUGGCCUCAGAUGGGGACACAGGACUAUCACACAAGUUGAUGAGGCUGCGGAGGAUGUCGAGGUCCAGUUGGGGCCGGCGGCCAGAACAGGGCAGGACUCGGCGACUGGGUGUCAACAGAGGAUUGAGCAUCA
B4: chr17:38438176:38438177:+_ENSG00000171475_ENST00000323571|hu_mus|FALSE|FALSE (ssRNA)
RNA: GGGAGUUCUACAGUCCGACGAUCCCCCCUGACCAUGUAGCUAGGGACUGAGAGUCACAGGGAAGGGAAAGCUUACACCUGGAAUGUGAAGAAUCUGAUUUACAGCUGAUGGCAGGUUGGGUUUCCAGAAGGGCAGACAGCGCACAACAGAGGAUUGAGCAUCA
B5: chr14:76904430:76904431:+_ENSMUSG00000022010_ENSMUST00000022587|mus_mus|mus_mus_mus_hu_True|8_98 (ssRNA)
RNA: GGGAGUUCUACAGUCCGACGAUCUGCAGCCAAAAACAGAGAGAGGGAAAAAAAGAGGGAACACCAGCAGCCUUGUAUAAGCUAGAUAAAAUCUUCUGGCUUUCCGCAGCCCAGGGAGAAACAGAAAUGGUGCUGGCUAAUUUACAACAGAGGAUUGAGCAUCA
B6: chr1:163116941:163116942:-_ENSG00000143248_ENST00000313961|hu_mus|FALSE|FALSE (ssRNA)
RNA: GGGAGUUCUACAGUCCGACGAUCACAAAGCAGUCAGAAAGAACCAAAAAAAAGAAAAAAAAAAGAAAAAGAAAAAAGUGAGGGCUCUUAGACAACAGAUCCACAUAACCAAACUAACAUGAGCGAAAGAGUUAGCAACACAGCCAACAGAGGAUUGAGCAUCA
B7: chrX:71549762:71549763:+_ENSMUSG00000019087_ENSMUST00000019231|mus_mus|mus_mus_mus_hu_False|8_18 (ssRNA)
RNA: GGGAGUUCUACAGUCCGACGAUCAAACCCGUGUACUUCUUAUUGUUAGCACAACAUCACCAGAAAACGAUAACGACAGCCAAGCAGGACAGACAGUUAAGUAGUACUUCCACACUCCGCAAAUUCAAGGAACCUCAAACCUUACAACAGAGGAUUGAGCAUCA
B8: chr2:125499325:125499326:+_ENSMUSG00000091337_ENSMUST00000164756|mus_mus|FALSE|FALSE (ssRNA)
RNA: GGGAGUUCUACAGUCCGACGAUCGAGCUCUUCGGUCAGUCGAUUGACAACCAUCAGCGAAAACAGCUCUUCGAUAAAAGCUAGCUGGUCGAAAGGGCUCUUCUCACACCGCGCCUGAAAGCCGCCAUCCAGGGCAUCUCCGGCCAACAGAGGAUUGAGCAUCA
B9: chr14:76904430:76904431:+_ENSMUSG00000022010_ENSMUST00000022587|mus_mus|mus_mus_mus_hu_True|58_98 (ssRNA)
RNA: B5 RNA with U77C, G80A, U127A, G128C, U130G, G131C, C132A, U133G, G134C, G135C
B10: chr6:144948378:144948379:-_ENSMUSG00000030268_ENSMUST00000111742|mus_mus|FALSE|FALSE (ssRNA)
RNA: GGGAGUUCUACAGUCCGACGAUCAGGGAACACCAGGCCAGCAGGGCUGCAUGGGGAGCCCAAAUCUGCCCCAAUUAGAAACAAACAAACAAAAAAAAAACAACCAAAACAAAAAACAAAAGAACCUCACCAGCAAAAGAAACACAACAGAGGAUUGAGCAUCA
B11: chr3:9412954:9412955:+_ENSG00000134077_ENST00000452837|hu_mus|hu_hu_hu_mus_False|58_68 (ssRNA)
RNA: GGGAGUUCUACAGUCCGACGAUCGGUUGAUAUCUCUUCUUUGAUGGCUGGAUUUUCAUAAUAGUCCAAGAUAUGAGAAUCUAAAGCGCUGCUGGCAUGCUUUUUCUUACCAUCUUUCUCAUCUGCUUUGUCUCCUUGUCCACACAACAGAGGAUUGAGCAUCA
B12: chr16:94664741:94664742:+_ENSMUSG00000040785_ENSMUST00000117648|mus_hu|mus_mus_mus_hu_False|1_78 (ssRNA)
RNA: GGGAGUUCUACAGUCCGACGAUCUGGUACUGAUCUUGGUAGCUGAUAUUCAGGAGAAAUGUUGGCCAAGGGUGUAUAUAUGCUGGUGUACUGGGGCAAACCUGGUAACACGUUUAUGUAUGCUGGCGGUGUCUGGGUGCCAAACAACAGAGGAUUGAGCAUCA
B13: chr5:37680062:37680063:+_ENSMUSG00000029121_ENSMUST00000031004|mus_hu|mus_mus_mus_hu_False|1_8 (ssRNA)
RNA: GGGAGUUCUACAGUCCGACGAUCUUUGGGUGUAGCUGGUACCUCGUACACAGGACCGUCAUACAUGCCCCUGGAAACCCCUUGCAAUCCAAAAACCUUAUUCCUGAUUUUGACGCGCUGGUACAGGUGCUCUGGGAAUGGCUUCAACAGAGGAUUGAGCAUCA
B14: chrX:98862621:98862622:+_ENSMUSG00000034160_ENSMUST00000044475|mus_hu|mus_mus_mus_hu_False|18_28 (ssRNA)
RNA: GGGAGUUCUACAGUCCGACGAUCCUGCAUCUCCUUUAGAGUGUUUCCCAUAUUAGAGUAGGCAUCAGCAAAGGUAGGACUGAUUCGAAUAGCCUCCUUAUAAUGCAUCAGUGCUUCCUGCAGCUUGCCCUGCUGCUGCAGUACCAACAGAGGAUUGAGCAUCA

Molecular target: T1, UNK ZnF1-3
Assay: nsRBNS (natural sequence RNA bind-n-seq); RBNS binding buffer (assumed for nsRBNS): 25 mM Tris pH 7.5, 150 mM KCl, 3 mM MgCl2, 0.01% Triton X-100, 500 ug/ml BSA, 20 U/ml SUPERase-In, 4 C; UNK is unkempt and MSI1 is Musashi-1; names of the RNAs are library labels; protein concentration not given here; high values mean tight binding

| Binder | binding signal [enrichment R] |
| --- | --- |
| B1 | 1.05 |
| B2 | 0.375 |
| B3 | 0.777 |
| B4 | 1.6 |
| B5 | 3.33 |
| B6 | 10.6 |
| B7 | 1.46 |
| B8 | 1.3 |
| B9 | 3.56 |
| B10 | 7.87 |
| B11 | 0.465 |
| B12 | 0.93 |
| B13 | 0.776 |
| B14 | 1.08 |
